# Screening data (PubChem)
# TDP1 block: blocks human tyrosyl-DNA phosphodiesterase 1; recombinant TDP1, AlphaScreen DNA substrate cleavage; Potency, µM (series often up to 130 µM), inactives show at the top dose activity change, negative = inhibition, most hits filed as inhibitors; 350,000 compounds, 0.28% hits; Q9NUW8; AID 485290; further: potency means the concentration at half of the fitted maximal effect; nearly all actives have a fitted effect of over 40% in size
# Target sequence (Q9NUW8 whole entry, looked up): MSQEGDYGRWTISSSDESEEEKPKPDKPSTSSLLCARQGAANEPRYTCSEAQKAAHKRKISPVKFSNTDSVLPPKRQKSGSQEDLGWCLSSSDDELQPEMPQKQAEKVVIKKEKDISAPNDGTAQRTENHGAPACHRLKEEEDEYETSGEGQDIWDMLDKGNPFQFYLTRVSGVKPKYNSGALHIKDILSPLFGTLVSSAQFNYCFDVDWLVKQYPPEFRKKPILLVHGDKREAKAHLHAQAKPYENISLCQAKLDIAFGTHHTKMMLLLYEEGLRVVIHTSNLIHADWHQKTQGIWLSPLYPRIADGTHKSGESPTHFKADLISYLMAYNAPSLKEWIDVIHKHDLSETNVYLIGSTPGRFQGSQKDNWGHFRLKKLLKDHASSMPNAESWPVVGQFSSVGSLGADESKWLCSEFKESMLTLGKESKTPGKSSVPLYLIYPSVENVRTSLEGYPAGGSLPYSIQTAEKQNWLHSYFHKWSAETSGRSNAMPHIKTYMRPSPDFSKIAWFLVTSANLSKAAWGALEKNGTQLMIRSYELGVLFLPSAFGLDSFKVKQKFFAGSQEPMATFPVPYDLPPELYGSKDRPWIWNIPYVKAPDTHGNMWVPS
#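 Here, a 5' biotin and 3' phosphotyrosine-FITC DNA oligonucleotide reports Tdp1 activity: intact substrate bridges AlphaScreen beads, while cleavage leaves a 3' phosphate and drops signal. All incubations at room temperature.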
# IL1B secr inh: inflammasome signaling inhibition, IL-1 beta readout; THP-1 LPS/ATP IL-1B secretion, AlphaLISA, 16 h; hits give low values; activity change, % at 57.5 µM; 360,000 compounds, 4.7% hits; AID 743279; in the data active means activity change below about -50%; inconclusive means mostly about -30% to -49%
#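 THP-1 cells pretreated 1 hr with compounds (up to 57.5 uM final), then stimulated with LPS (250 ng/mL final) plus ATP (1.25 mM final); secreted IL-1B measured by AlphaLISA after 16 hr, decreased signal indicating inhibition.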
# Giardia killer: kills Giardia lamblia; Giardia lamblia trophozoite viability; activity change, % at 7.66 µM, hits read low; 340,000 compounds, 0.15% hits; in the data active means activity change below about -80%; inconclusive means between about -30% and that limit;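 further: parasites exposed to compound for two days anaerobically before the ATP read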
#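 Each well holds 100 Giardia trophozoites and compound. After two days (48 hrs) at 37 deg C in anaerobic conditions, ATP is quantified by luminescence.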
# ELG1 repair inh: blocks ELG1-dependent DNA repair in HEK293T cells | HEK293T ELG1-luciferase reporter, luminescence, 16 h; DNA damage induced by 5-fluorouridine | Potency, µM (doses to about 46.1 µM), for the others: top-dose activity change, negative = inhibition, usual class: inhibitors | 330,000 compounds, 2.3% hits | AID 504467; further: potency means the concentration at half of the fitted maximal effect; nearly all actives have a fitted effect of over 55% in size
#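 Overnight (16 hr) co-exposure of 2,000 cells/well to 5-fluorouridine and compound at 37 °C preceded detection. Luciferase was quantified via ONE-Glo luminescence; loss of signal denotes inhibition.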
# TDP1 cell noCPT: qHTS for Inhibitors of human tyrosyl-DNA phosphodiesterase 1 (TDP1): qHTS in cells in absence of CPT | DT40 Tdp1-/- hTDP1 cells, no CPT, ATP luminescence, 48 h | Potency, µM (series often up to 46.2 µM), for the others: at the highest dose activity change, negative = growth inhibition, most hits filed as inhibitors | 420,000 compounds, 15% hits; further: potency means the concentration at half of the fitted maximal effect; nearly all actives have a fitted effect of over 55% in size
#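 Chicken DT40 Tdp1-/- cells complemented with human TDP1, screened without camptothecin (DMSO vehicle only), 400 cells/well. Compounds pin-transferred, cells incubated at 37 °C for at least 48 hr. Growth read as ATP-dependent luminescence (CellTiter-Glo, 30 min at RT).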
# DT40 TDP1 CPT: growth inhibition of DT40 Tdp1-/-;hTDP1 cells with camptothecin (screen for TDP1 inhibitors). chicken DT40 Tdp1-/-;hTDP1 cells + 20 nM CPT, ATP luminescence, 48 h. Potency, µM (top dose mostly 46.2 µM), inactives show at the top dose activity change, negative = growth inhibition, hits mostly inhibitors. 420,000 compounds, 12% hits; further: potency means the concentration at half of the fitted maximal effect; nearly all actives have a fitted effect of over 55% in size
#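 Chicken DT40 Tdp1-/- cells complemented with human TDP1, 400 cells/well, exposed to compounds plus 20 nM camptothecin for at least 48 h at 37 C; viability read as ATP content by CellTiter-Glo luminescence.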
# Numbers without * were called inactive; ? = inconclusive; . = not tested or not shown; [ ] = remark or other dose. Only some compounds are listed: those with a hit (about 19% of all), similar ones and a draw of the others. Unless noted, the call rests on the fitted dose curve; in most records, active means well fitted curve in the direction sought with a large enough effect; inconclusive means small, poorly fitted or top-dose-only effect, or another doubt; inactive means no such curve, though single readings can be large; an effect the other way counts as inactive or inconclusive. On the % scale 0 is the no-effect control and ±100 the full control effect.
SMILES,TDP1 block,IL1B secr inh,Giardia killer,ELG1 repair inh,TDP1 cell noCPT,DT40 TDP1 CPT
COc1ccc(CN2CC[C@H]3C=CC[C@@H](C(=O)N4CCN(c5ccccc5)CC4)[C@H]3C2=O)cc1OC,.,.,.,.,-18%,-28%
Cc1ccc2nc(NC(=O)CSc3nncc(=O)n3N)sc2c1,-9%,2,-25,?,16µM*,?
NS(=O)(=O)c1cccc(NC(=O)c2cccc(Oc3ccccc3)c2)c1,11%[0.0935 µM],117,21,-19%,?,-17%
Cc1ccc(N(NC(=O)C(O)(c2ccccc2)c2ccccc2)C(=O)CCl)cc1,2%,-98*,-15,21µM*,5.2µM*,4.1µM*
O=C(/C=C/c1ccco1)N1CCN(S(=O)(=O)c2ccccc2)CC1,10µM*,-8,-22,-1%,9%,-15%
O=C(NCc1ccccn1)c1ccc(NS(=O)(=O)c2cccc(Cl)c2)cc1,1%,-5,21,?,-3%,4%
CCN(CC)c1ccc(/C=C/c2ccc3ccccc3n2)cc1,.,.,.,.,0.16µM*,0.16µM*
Cc1ccc(NC(=S)c2ccncc2)c(C)c1,1%,-26,23,5%,-10%,2%
O=C(CNC1CC1)Nc1cc(C(F)(F)F)ccc1Cl,.,-27,12,5%,2%,-1%
CCN(CC)C(=O)c1cccc(-c2csc(C(C)(O)c3ccc(OC)cc3)n2)c1 (stereo not given),.,4,.,.,4.6µM*,5.8µM*
COc1ccc(N2C(=O)C(F)(F)C2c2ccc(C)cc2)cc1OC (stereo not given),4%,42,-2,-2%,-17%,28%
COc1cccc(N2C(=NC(=O)CCC3CCCC3)SC3CS(=O)(=O)CC32)c1 (stereo not given),-2%,12,9,?,-2%,-18%
CC(C)(CC(=O)O)CC(=O)Nc1ccc(Cl)c(Cl)c1,2%,13,0,?,3%,6%
Cc1ccc(CNC(=O)c2ccc(CS(=O)(=O)Cc3ccc(C)cc3)o2)cc1,3%,.,.,.,?,-27%
CCSCCc1nnc(NC(=O)Nc2cccc(C(F)(F)F)c2)s1,0%,-69*,-14,?,2.3µM*,4.1µM*
Cc1nn2c(-c3cccc(NC(=O)CN4CCOCC4)c3)nnc2c2ccccc12,.,.,11,.,13µM*,29µM*
N#Cc1nc(COc2ccc(-c3ccccc3)cc2)oc1NCCCN1CCOCC1,4%,?,-5,-29%,23µM*,23µM*
CCCN(CC1CC1)c1nc(C)nc(Nc2c(Cl)cc(Cl)cc2Cl)c1Cl,-12%[56.1 µM],24,11,.,?,?
Cc1ccc(S(=O)(=O)N2CCC(C(=O)Nc3ccccc3N3CCCC3)CC2)cc1,.,-10,14,?,-3%,-20%
O=[N+]([O-])c1ccc(/C=C2\C=C(C(O)c3ccc([N+](=O)[O-])cc3)c3ccccc32)cc1 (stereo not given),.,.,.,.,4.5µM*,6.3µM*
COCCN(Cc1cn[nH]c1-c1ccc2cc(OC)ccc2c1)C(C)C,0%,-9,-4,20%,2%,-2%
COc1ccc(-n2c(CNC(=O)c3c(-c4ccccc4)noc3C)nnc2SC)cc1,.,.,.,.,-8%,-13%
COc1cc2c(cc1OC)CN(C(=O)CCOc1ccccc1)CC2,0%[0.0935 µM],22,-3,-23%,18µM*,?
COc1cc2c(cc1OC)CN(C(=O)Cc1ccccc1)CC2,.,9,-15,1%,-20%,13%
CCOC(=O)c1cccc(NC(=O)CCc2c(C)nn(-c3ccc(N4CCCCC4)nn3)c2C)c1,7%,.,.,.,23µM*,?
